{
  "source": "PubChem BioAssay AID624494",
  "about": "(National Center for Advancing Translational Sciences (NCATS), 2012)",
  "note": "Activity calls are given as the source filed them.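 The calls were made as follows: active = D2 binding constant Ki of 1000 nM or lower when displacing the radioligand; inactive = the rest.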",
  "data": [
    {"target": "D(2) dopamine receptor (Homo sapiens) (UniProt P14416)", "sequence (P14416 whole entry, looked up)": "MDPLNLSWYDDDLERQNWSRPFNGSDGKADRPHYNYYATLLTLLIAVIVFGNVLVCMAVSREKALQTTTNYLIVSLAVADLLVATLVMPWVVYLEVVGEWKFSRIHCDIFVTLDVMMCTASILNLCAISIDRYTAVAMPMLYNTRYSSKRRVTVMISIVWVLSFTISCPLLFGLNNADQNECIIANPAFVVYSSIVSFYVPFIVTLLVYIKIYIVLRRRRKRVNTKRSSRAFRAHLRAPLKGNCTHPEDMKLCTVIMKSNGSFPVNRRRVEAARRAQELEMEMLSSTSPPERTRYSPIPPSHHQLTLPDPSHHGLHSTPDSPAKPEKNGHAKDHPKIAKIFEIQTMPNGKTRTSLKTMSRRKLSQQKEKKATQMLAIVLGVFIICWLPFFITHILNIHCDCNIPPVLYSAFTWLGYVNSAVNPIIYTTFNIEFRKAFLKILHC", "assay": "HTS Assay for Allosteric Antagonists of the Human D2 Dopamine Receptor: SAR in D2 Binding Assay", "settings": "D2 radioligand binding, methylspiperone displacement", "excerpt": "Dopamine receptors (DARs) are involved in the etiology and/or therapy of a number of neuropsychiatric and endocrine disorders. For instance, all receptor-based antiparkinsonian drugs work via stimulating the D2 DAR subtype whereas all FDA-approved antipsychotic agents are antagonists of this receptor. […] There are three different types of allosteric modulators that we are seeking, two of which will stimulate or augment receptor signaling, allosteric agonists and potentiators, while the third, allosteric antagonists, will attenuate receptor signaling. The present primary screening assay measures compound antagonism after an EC80 addition of dopamine by tracking calcium flux in a […], inducible Hek293 Trex D2 cell line. This assay measures activity of the leads in the D2 radioligand binding assay. NIH Chemical Genomics Center [NCGC] NIH Molecular Libraries Probe Centers Network [MLPCN] MLPCN Grant: NS0676421 Assay Submitter (PI): David Sibley\nRadioligand displacement assay will be done to determine if the lead compounds are allosteric or orthosteric in nature, for interaction with the D2 receptor. Compounds will be evaluated for their ability to displace binding of methylspiperone.", "values": [
      {"smiles": "CN1C(=O)c2ccccc2[S@](=O)c2ccc(C(=O)NCCc3cccs3)cc21", "Ki": "100 nM (active)"}
    ]}
  ]
}
